PubChem BioAssay (EPA / NIEHS)
“And” between values parts separate entries of the source, which are not always exact repeats. Equal values may be shown once. Results filed as inconclusive are left out. Where a structure was tested more than once in an assay, its records may differ in their call. The source made the active and inactive calls. How the source made its calls, unless noted: active means hit-call score of the fitted dose curve at least 0.9, where 1 is the maximum; inconclusive means response in the unintended direction; inactive means score below 0.9.

Legend:
[1] = read-out: solute carrier (SLCO1B1), SLCO1B1 (gene 10599); experiment: LTEA_HepaRG_SLCO1B1: Life Technologies and Expression Analysis (LTEA) Assay for solute carrier (SLCO1B1) using HepaRG (AID 2283530; active means hit-call score of the fitted dose curve at least 0.9, where 1 is the maximum; inactive means score below 0.9); details: mRNA level, 48 h; actives raise or lower the signal
Outline: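 Differentiated human HepaRG cells were exposed for 48 h in serum-free induction medium to eight half-log concentrations, top 100 uM, in 0.5% DMSO. SLCO1B1 mRNA was measured by qRT-PCR, normalized to ACTB, GAPDH and POLR2A, and fitted bidirectionally against DMSO.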

[2] = read-out: Transforming Growth Factor (TGFA), TGFA (gene 7039); experiment: LTEA_HepaRG_TGFA: Life Technologies and Expression Analysis (LTEA) Assay for Transforming Growth Factor (TGFA) using HepaRG (AID 2283532; active means hit-call score of the fitted dose curve at least 0.9, where 1 is the maximum; inactive means score below 0.9); details: mRNA level, 48 h; actives raise or lower the signal
Outline: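 Differentiated HepaRG cells exposed 48 hours in serum-free induction medium, 0.5% DMSO vehicle, 8-point half-log series from 100 uM, in duplicate. TGFA mRNA by TaqMan qRT-PCR, normalised to ACTB, GAPDH, POLR2A; bidirectional fit versus DMSO.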

[3] = read-out: Transforming Growth Factor (TGFB1), TGFB1 (gene 7040); experiment: LTEA_HepaRG_TGFB1: Life Technologies and Expression Analysis (LTEA) Assay for Transforming Growth Factor (TGFB1) Transporter using HepaRG (AID 2283533; active means hit-call score of the fitted dose curve at least 0.9, where 1 is the maximum; inactive means score below 0.9); details: mRNA level, 48 h; actives raise or lower the signal
Outline: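 Differentiated HepaRG cells exposed 48 hr in serum-free induction medium to eight half-log concentrations up to 100 uM (0.5% DMSO), duplicate; TGFB1 mRNA by TaqMan qRT-PCR normalised to ACTB, GAPDH, POLR2A; bidirectional fit against DMSO.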

TIMP1, TIMP1 (gene 7076) = experiment: LTEA_HepaRG_TIMP1: Life Technologies and Expression Analysis (LTEA) Assay for TIMP1 using HepaRG (AID 2283534; active means hit-call score of the fitted dose curve at least 0.9, where 1 is the maximum; inactive means score below 0.9;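 further: TaqMan qRT-PCR signal normalized to ACTB GAPDH and POLR2A housekeeping genes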); details: mRNA level, 48 h; actives raise or lower the signal
Outline: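 Differentiated HepaRG cells exposed 48 h in serum-free induction medium, duplicates, eight half-log concentrations from 100 uM in 0.5% DMSO. TIMP1 mRNA by qRT-PCR normalized to ACTB, GAPDH, POLR2A; bidirectional fitting against DMSO.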

[4] = read-out: Tumor necrosis factor receptor 1 (TNFRSF1A), TNFRSF1A (gene 7132); experiment: LTEA_HepaRG_TNFRSF1A: Life Technologies and Expression Analysis (LTEA) Assay for Tumor necrosis factor receptor 1 (TNFRSF1A) using HepaRG (AID 2283535; active means hit-call score of the fitted dose curve at least 0.9, where 1 is the maximum; inactive means score below 0.9); details: mRNA level, 48 h; actives raise or lower the signal
Outline: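 Differentiated HepaRG cells in serum-free induction medium, exposed 48 h in duplicate to 8 half-log concentrations up to 100 uM in 0.5% DMSO. TNFRSF1A mRNA by Fluidigm TaqMan qRT-PCR, normalized to ACTB, GAPDH, POLR2A; bidirectional fit.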

[5] = read-out: Thyroid Hormone Responsive (THRSP), THRSP (gene 7069); experiment: LTEA_HepaRG_THRSP: Life Technologies and Expression Analysis (LTEA) Assay for Thyroid Hormone Responsive (THRSP) using HepaRG (AID 2283536; active means hit-call score of the fitted dose curve at least 0.9, where 1 is the maximum; inactive means score below 0.9); details: mRNA level, 48 h; actives raise or lower the signal
Outline: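 Differentiated HepaRG cells treated 48 h in serum-free induction medium with 8 half-log concentrations up to 100 uM (0.5% DMSO), duplicates. THRSP mRNA by TaqMan qRT-PCR normalised to ACTB, GAPDH, POLR2A; bidirectional fit versus DMSO.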

[6] = read-out: Cellular tumor antigen p53 (Homo sapiens) (UniProt P04637); experiment: LTEA_HepaRG_TP53: Life Technologies and Expression Analysis (LTEA) Assay for Tumor Protein P53 (TP53) using HepaRG (AID 2283537; active means hit-call score of the fitted dose curve at least 0.9, where 1 is the maximum; inactive means score below 0.9); details: mRNA level, 48 h; actives raise or lower the signal
Outline: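 Gain or loss of TP53 mRNA signal is scored relative to 0.5% DMSO after 48 h chemical treatment of HepaRG liver cells, tested in duplicate at eight half-log concentrations up to 100 uM.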

[7] = read-out: UDP glucuronosyltransferase (UGT1A1), UGT1A1 (gene 54658); experiment: LTEA_HepaRG_UGT1A1: Life Technologies and Expression Analysis (LTEA) Assay for UDP glucuronosyltransferase (UGT1A1) using HepaRG (AID 2283538; active means hit-call score of the fitted dose curve at least 0.9, where 1 is the maximum; inactive means score below 0.9); details: mRNA level, 48 h; actives raise or lower the signal
Outline: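 Human liver HepaRG cultures receive test chemical for 48 h, up to 100 uM in 0.5% DMSO, with phenobarbital induction controls. UGT1A1 mRNA is measured by qRT-PCR and normalized to ACTB, GAPDH and POLR2A.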

[8] = read-out: UDP glucuronosyltransferase (UGT1A6), UGT1A6 (gene 54578); experiment: LTEA_HepaRG_UGT1A6: Life Technologies and Expression Analysis (LTEA) Assay for UDP glucuronosyltransferase (UGT1A6) using HepaRG (AID 2283539; active means hit-call score of the fitted dose curve at least 0.9, where 1 is the maximum; inactive means score below 0.9); details: mRNA level, 48 h; actives raise or lower the signal
Outline: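 Differentiated HepaRG cells, ~100,000/well, were exposed for 48 h in serum-free induction medium with 0.5% DMSO to 8-point half-log series topping at 100 uM, in duplicate. mRNA measured by Fluidigm TaqMan qRT-PCR, normalized to ACTB, GAPDH and POLR2A.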

[9] = read-out: X-box binding protein 1 (XBP1), XBP1 (gene 7494); experiment: LTEA_HepaRG_XBP1: Life Technologies and Expression Analysis (LTEA) Assay for X-box binding protein 1 (XBP1) using HepaRG (AID 2283540; active means hit-call score of the fitted dose curve at least 0.9, where 1 is the maximum; inactive means score below 0.9); details: mRNA level, 48 h; actives raise or lower the signal
Outline: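 Differentiated human HepaRG cells in serum-free induction medium exposed 48 h in duplicate to eight half-log concentrations up to 100 uM in 0.5% DMSO. XBP1 mRNA measured by Fluidigm TaqMan qRT-PCR, normalized to ACTB, GAPDH, POLR2A; bidirectional fitting against DMSO.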

[10] = LTEA_HepaRG_LDH_cytotoxicity: Cytotoxicity Assessment in the Life Technologies and Expression Analysis (LTEA) Assay (AID 2283563);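 on AC50: LDH activity released into spent culture medium as a marker of cell death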
Outline: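 Differentiated HepaRG cells in serum-free induction medium, exposed 48 h in duplicate to 8 half-log concentrations up to 100 uM in 0.5% DMSO. Cytotoxicity from LDH measured in spent medium, fit relative to DMSO.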

[11] = ATG_XTT_Cytotoxicity: Cytotoxicity Assessment in the Attagene TRANS-FACTORIAL HepG2 Assay (AID 2283584)
Outline: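 HepG2 cells transiently transfected with GAL4-UAS multiple reporter units, dosed 24 h; cytotoxicity read by XTT as loss of signal versus DMSO baseline.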

[12] = TOX21_p53_BLA_p2_viability: Viability Assessment in the Tox21 HCT-116 p53 Agonism Beta-lactamase Assay, Phase 2 (AID 2283591);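 further: compound exposure lasted 16 h at 37 °C; actives lower the ATP signal meaning cytotoxicity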
Outline: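 HCT116 p53-bla cells, 4000/well, dosed after 5 h plating (217-fold dilution of DMSO stocks) and incubated 16 h at 37C. Viability taken as cellular ATP by CellTiter-Glo luminescence after 30 min RT; signal loss marks cytotoxicity.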

[13] = biological target: Cellular tumor antigen p53 (Homo sapiens) (UniProt P04637); experiment: TOX21_p53_BLA_p2_ratio: Tox21 HCT-116 p53 Agonism Beta-lactamase Assay, Ratio, Phase 2 (AID 2283592)
Chain of Cellular tumor antigen p53 (Homo sapiens) (P04637 whole entry, looked up): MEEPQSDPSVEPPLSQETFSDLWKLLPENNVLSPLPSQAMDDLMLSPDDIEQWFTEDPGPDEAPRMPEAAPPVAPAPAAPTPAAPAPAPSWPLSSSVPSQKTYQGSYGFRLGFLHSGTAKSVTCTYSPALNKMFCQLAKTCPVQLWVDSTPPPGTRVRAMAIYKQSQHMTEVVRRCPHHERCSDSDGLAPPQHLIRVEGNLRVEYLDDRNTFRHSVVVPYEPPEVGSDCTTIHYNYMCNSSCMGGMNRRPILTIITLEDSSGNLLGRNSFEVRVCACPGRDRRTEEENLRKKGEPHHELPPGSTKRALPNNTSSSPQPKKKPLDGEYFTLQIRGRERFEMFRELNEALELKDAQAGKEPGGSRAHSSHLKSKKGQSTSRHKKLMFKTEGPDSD
Outline: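 HCT-116 cells with p53-responsive beta-lactamase reporter, 4000 cells/well, preincubated 5 h, then compound in DMSO (217-fold dilution) for 16 h at 37C. CCF4-AM substrate 2 h at room temperature; 460/530 nm emission ratio fitted upward versus DMSO.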

[14] = TOX21_p53_BLA_p3_viability: Viability Assessment in the Tox21 HCT-116 p53 Agonism Beta-lactamase Assay, Phase 3 (AID 2283593);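 further: cells exposed to compound for 16 h before reading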
Outline: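 HCT116 cells, 4000/well, dosed 5 h after plating by pin transfer (217-fold dilution from DMSO stock) and incubated 16 h at 37C, 5% CO2. Viability read as ATP luminescence with CellTiter-Glo after 30 min at room temperature.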

[15] = biological target: Cellular tumor antigen p53 (Homo sapiens) (UniProt P04637); experiment: TOX21_p53_BLA_p3_ratio: Tox21 HCT-116 p53 Agonism Beta-lactamase Assay, Ratio, Phase 3 (AID 2283596)
Outline: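 HCT116 p53-bla cells (4000/well) given compound in DMSO (217-fold dilution) after 5 h, incubated 16 h at 37C. CCF4-AM substrate 2 h at room temperature; 460/530 nm emission ratio, gain fitted against DMSO.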

[16] = TOX21_p53_BLA_p4_viability: Viability Assessment in the Tox21 HCT-116 p53 Agonism Beta-lactamase Assay, Phase 4 (AID 2283597);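 further: hits lower the luminescence signal meaning cytotoxicity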
Outline: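 HCT-116 p53-bla cells, 4000/well, dosed after 5 h attachment and incubated 16 h at 37 °C, 5% CO2. Viability from CellTiter-Glo ATP luminescence after 30 min at room temperature, taken after the beta-lactamase read; loss of signal indicates cytotoxicity.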

[17] = TOX21_p53_BLA_p5_viability: Viability Assessment in the Tox21 HCT-116 p53 Agonism Beta-lactamase Assay, Phase 5 (AID 2283600)
Outline: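 HCT-116 p53 beta-lactamase reporter cells, 4000/well, were exposed to compound (pin transfer, 217-fold dilution) for 16 hours at 37C. Cellular ATP was read by CellTiter-Glo luminescence after 30 min at room temperature.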

[18] = biological target: Cellular tumor antigen p53 (Homo sapiens) (UniProt P04637); experiment: TOX21_p53_BLA_p4_ratio: Tox21 HCT-116 p53 Agonism Beta-lactamase Assay, Ratio, Phase 4 (AID 2283601)
Outline: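 HCT-116 p53 beta-lactamase reporter cells (4000/well) preincubated 5 h, then compound (217-fold dilution of DMSO stock) for 16 h at 37C. CCF4-AM substrate added 2 h at room temperature; 460/530 nm emission ratio fitted upward versus DMSO.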

[19] = read-out: sulfotransferase 2A1 (SULT2A1), SULT2A1 (gene 6822); experiment: LTEA_HepaRG_SULT2A1: Life Technologies and Expression Analysis (LTEA) Assay for sulfotransferase 2A1 (SULT2A1) using HepaRG (AID 2283531; active means hit-call score of the fitted dose curve at least 0.9, where 1 is the maximum; inactive means score below 0.9); details: mRNA level, 48 h; actives raise or lower the signal
Outline: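 HepaRG human liver cells, 48 h exposure in serum-free induction medium to 8 half-log concentrations topping at 100 µM (0.5% DMSO), duplicate wells. SULT2A1 mRNA measured by TaqMan qRT-PCR, normalized to ACTB/GAPDH/POLR2A; bidirectional fit against DMSO.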

Measured: AC50

O=S1OCC2C(CO1)C1(Cl)C(Cl)=C(Cl)C2(Cl)C1(Cl)Cl (configuration not stated)
active: [1] 20.8 µM | [3] 72.1 µM | [5] 41.7 µM | [6] 70.2 µM | [10] 94 µM | [12] 46.1 µM and 81.5 µM | [13] 73.9 µM and 86.2 µM | [14] 54.1 µM | [16] 70.9 µM and 85.8 µM | [17] 75.3 µM and 70.2 µM | [18] 69.2 µM and 74.9 µM
inactive: [2] | TIMP1, TIMP1 (gene 7076) | [4] | [7] | [8] | [9] | [11] | [14] | [15]

CC(C)OC(=O)Nc1cccc(Cl)c1
inactive: [1] | [19] | [2] | [3] | TIMP1, TIMP1 (gene 7076) | [5] | [6] | [7] | [8] | [9] | [10] | [13] | [14] | [15] | [16] | [18]
active: [4] 50 µM
